In PubChem BioAssay (Tox21) one finds Potency, activity change, positive = activation and max response data, which are given here for 7 compounds.

Experiment [1] is described as follows: qHTS assay to identify small molecule agonists of the hypoxia (HIF-1) signaling pathway - cell viability counter screen (AID 1224844; calls by dose curve; also: nearly all actives have a fitted effect of over 50% in size). An outline of the steps:
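Cytotoxicity was measured in parallel with the HRE-driven beta-lactamase readout: after 17 hrs of compound exposure at 37C, HRE-bla ME-180 cells received CellTiter-Glo and luminescence was recorded 30 min later.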
A general note: qHTS replaces the single test concentration by a dilution series.

The nature of experiment [2]: qHTS assay to identify small molecule agonists of H2AX (AID 1224845; active = well fitted activation curve with a large enough effect in the signal ratio in the repeat runs, not every such curve was filed as active; the % refers to the signal ratio). The essentials:
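Wild-type CHO-K1 cells plated overnight, then exposed 3 hr at 37C to compounds at 15 concentrations (0.76% DMSO). Lysed, then HTRF anti-pH2AX(S139)-cryptate/anti-H2AX-d2 detection after 24 hr at room temperature; emissions 665 and 620 nm.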

Experiment [3] in a line: qHTS assay to identify small molecule agonists of the hypoxia (HIF-1) signaling pathway (AID 1224846; active = well fitted activation curve with a large enough effect in the signal ratio in the repeat runs, not every such curve was filed as active; the % refers to the signal ratio). An outline of the steps: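 Compounds from the Tox21 10K library, dissolved in DMSO, are tested for induction of a hypoxia response element–controlled beta-lactamase reporter in ME-180 cells. Exposure lasts 17 hrs at 37C after a 5 hr settling period, followed by CCF4-AM FRET substrate.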

Experiment [4] in a line: qHTS assay to identify small molecule agonists of H2AX - cell viability counter screen (AID 1224847; calls by dose curve; also: top concentration of the series differs between compounds; nearly all actives have a fitted effect of over 30% in size). An outline of the steps:
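Viability of CHO-K1 (wild type) cells after 3 hr compound exposure was measured by CellTiter-Glo luminescence.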

The nature of experiment [5]: qHTS assay to identify small molecule antagonists of the estrogen related receptor (ERR) signaling pathway from Tox21 library (AID 1224848). Also: nearly all actives have a fitted effect of over 50% in size. The essentials:
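First, 2,000 ERR cells per well were plated and held 6 h at 37 C/5% CO2. Next, compounds in DMSO were pinned in and left 18 h at 37 C. Finally, ONE-Glo was added and luminescence read after 30 min at room temperature.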

A short description of experiment [6]: qHTS assay to identify small molecule agonists of the estrogen related receptor (ERR) signaling pathway from Tox21 library (AID 1224849; calls by dose curve; also: nearly all actives have a fitted effect of over 15% in size). The conditions noted are these: ERR reporter cell line, ONE-Glo luciferase, 18 h; at 92.4 µM (top of the series) unless noted. An outline of the steps:
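Cells carrying the ERR reporter were plated and allowed to settle for 6 h, exposed to library compounds for 18 h at 37 C, then lysed with ONE-Glo and luminescence measured.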

Experiment [7] can be described thus: qHTS RealTime-Glo MT Cell Viability Assay in HepG2 cells - 24 hour (AID 1224867). Also: nearly all actives have a fitted effect of over 50% in size. The essentials: (§1)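 Viability was tracked continuously by NanoLuc luminescence from prosubstrate reduced by living HepG2 cells, at successive time points over 40 h of compound exposure. Cells with reagent were preincubated 5 h at 37 °C before compound addition.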
Experiment [8] in a line: A CellTox Green Cytotoxicity Assay to monitor cytotoxicity in HEK293 cells - 0 hour (AID 1224869). Also: nearly all actives have a fitted effect of over 50% in size. An outline of the steps:
(§2)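 Cells (HEK293, 600/well) and dye reagent are dispensed together. After 5 h at 37 C, 23 nL compound is pinned in. Plates stay at 37 C for 40 h with fluorescence read at 0h, 8h, 16h, 24h, 32h and 40h.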

Experiment [9] is described as follows: qHTS RealTime-Glo MT Cell Viability Assay in HepG2 cells - 40 hour (AID 1224870). Also: nearly all actives have a fitted effect of over 50% in size. An outline of the steps:
(§3)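 HepG2 cells mixed with RealTime-Glo MT reagents (NanoLuc plus cell-permeant prosubstrate) were seeded at 600 cells/well, incubated 5 h at 37 C/5% CO2, then pinned with compounds in DMSO; nonlytic luminescence tracked viability during 40 h treatment.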

The nature of experiment [10]: A CellTox Green Cytotoxicity Assay to monitor cytotoxicity in HEK293 cells - 40 hour (AID 1224871). Also: nearly all actives have a fitted effect of over 45% in size. An outline of the steps:
as §2

Experiment [11] is described as follows: qHTS RealTime-Glo MT Cell Viability Assay in HEK293 cells - 16 hour (AID 1224872). An outline of the steps:
(§4)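 Viability tracked continuously by luminescence as live cells reduce a prosubstrate for NanoLuc; HEK293 cells preincubated 5 h, compound-treated at 37 C, and read at 0, 8, 16, 24, 32 and 40 h.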

Experiment [12] can be described thus: qHTS RealTime-Glo MT Cell Viability Assay in HepG2 cells - 8 hour (AID 1224873). Also: nearly all actives have a fitted effect of over 55% in size. An outline of the steps:
as §3

Experiment [13] in a line: A CellTox Green Cytotoxicity Assay to monitor cytotoxicity in HEK293 cells - 24 hour (AID 1224875). Also: nearly all actives have a fitted effect of over 45% in size. The essentials:
as §2

A short description of experiment [14]: qHTS RealTime-Glo MT Cell Viability Assay in HepG2 cells - 32 hour (AID 1224877). Also: nearly all actives have a fitted effect of over 55% in size. The essentials:
as §1

A short description of experiment [15]: A CellTox Green Cytotoxicity Assay to monitor cytotoxicity in HepG2 cells - 24 hour (AID 1224878). Also: nearly all actives have a fitted effect of over 45% in size. The essentials:
(§5)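 Cells and non-lytic dye reagent are dispensed together (600 HepG2 cells/well) and incubated 5 h before DMSO compound transfer. Kinetic fluorescence is then recorded in the same wells during 40 h at 37 C.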

The nature of experiment [16]: A CellTox Green Cytotoxicity Assay to monitor cytotoxicity in HepG2 cells - 40 hour (AID 1224879). Also: nearly all actives have a fitted effect of over 40% in size. Also: potency is read from the fitted curve at half-maximal effect. The essentials: as §5
A short description of experiment [17]: qHTS RealTime-Glo MT Cell Viability Assay in HEK293 cells - 0 hour (AID 1224880). Also: top concentration of the series differs between compounds; nearly all actives have a fitted effect of over 45% in size. An outline of the steps:
(§6)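 Real-time viability in HEK293: signal arises when living cells convert a prosubstrate for NanoLuc in the medium, so luminescence tracks viable cell number. Compound (23 nL, DMSO) added 5 h post-seeding; kinetic reads at 0–40 h, 37 C.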

Experiment [18] in a line: qHTS RealTime-Glo MT Cell Viability Assay in HEK293 cells - 32 hour (AID 1224868). The essentials:
as §4

Experiment [19] can be described thus: qHTS RealTime-Glo MT Cell Viability Assay in HEK293 cells - 40 hour (AID 1224874). Also: nearly all actives have a fitted effect of over 50% in size. The conditions noted are these: RealTime-Glo luminescence; max response: hits give low values. An outline of the steps:
as §6

Experiment [20] can be described thus: A CellTox Green Cytotoxicity Assay to monitor cytotoxicity in HepG2 cells - 16 hour (AID 1224876). Also: nearly all actives have a fitted effect of over 45% in size. The essentials: as §5

Values without a mark were called inactive. Results filed as inconclusive are left out. Active and inactive are the calls of the source. Unless noted, calls follow the shape of the dose curve; as a rule, active = well fitted curve in the direction sought with a large enough effect in the repeat runs; inconclusive = weak or mixed curves; inactive = no such curve, though single readings can be large; an effect the other way counts as inactive or inconclusive.
% is scaled to controls: 0 for no effect and ±100 for the full control effect.

In the case of `CSSC`, the Potency result in experiment [1], in experiment [2], in experiment [3], in [4], in [5] and in experiment [7] was “inactive” in each case. In addition, the Potency result in [8], in experiment [9], in [10], in experiment [11], in experiment [12] and in experiment [13] was “inactive” throughout. Moreover, the Potency result in [14], in experiment [15] and in experiment [17] was “inactive” each time. Moreover, the activity change, positive = activation in [6] is -6.7%. Besides, the Potency in experiment [16] was 7.86 µM (active).
Take `O=c1[nH]c2cc(Cl)ccc2n1C1CCNCC1`: the Potency entry in experiment [1], in experiment [2], in experiment [3], in experiment [4], in [7] and in experiment [18] was “inactive” in each case. In addition, the Potency result in [8], in experiment [9], in experiment [10], in experiment [11], in [12] and in experiment [13] was “inactive” each time. In addition, the Potency entry in [14], in [15], in experiment [16] and in [17] was “inactive” each time. Besides, the activity change, positive = activation in [6] is 0.0547% [at 42.5 µM]. Also, the max response in experiment [19] is 4.84%.
As for `CC(=O)[O-].CC(=O)[O-].CC(=O)[O-].[Cr+3]`, the Potency result in experiment [1], in experiment [2], in experiment [3], in [4], in [7] and in experiment [18] was “inactive” in each case. Further, the Potency result in experiment [8], in experiment [9], in [10], in experiment [11], in experiment [12] and in [13] was “inactive” throughout. Also, the Potency entry in experiment [20], in experiment [14], in [15], in experiment [16] and in experiment [17] was “inactive” in each case. The max response in experiment [19] was -0.681%.
As for `CC(C)NCC(O)c1ccccc1Cl` (stereo not drawn), the Potency entry in experiment [1], in experiment [2], in experiment [3], in experiment [4], in experiment [5] and in experiment [7] was “inactive” throughout. Besides, the Potency result in experiment [18], in [8], in experiment [9], in experiment [10], in [11] and in [12] was “inactive” in each case. In addition, the Potency entry in [13], in experiment [20], in [14], in experiment [15], in experiment [16] and in experiment [17] was “inactive” in each case. The activity change, positive = activation in experiment [6] is 0.518% [at 42.5 µM]. Moreover, the max response in [19] is 1.74%.
Regarding `CC(Cc1ccc(OCC(=O)O)cc1)NCC(O)c1csc(C(F)(F)F)n1` (stereo not drawn), the Potency entry in experiment [1], in [2], in experiment [3], in [4], in experiment [7] and in experiment [18] was “inactive” each time. Besides, the Potency result in [8], in [9], in experiment [10], in experiment [11], in experiment [12] and in experiment [13] was “inactive” throughout. Further, the Potency result in experiment [20], in [14], in experiment [15], in experiment [16] and in experiment [17] was “inactive” throughout. Moreover, the activity change, positive = activation in [6] is 13.9%. Besides, the max response in experiment [19] was -5.31%.
As for `CC[N+]1(CC)CCC(OC(=O)C(O)(c2ccccc2)c2ccccc2)C1` (stereo not drawn), the Potency result in experiment [1], in experiment [2], in [3], in [4], in experiment [7] and in [18] was “inactive” each time. Besides, the Potency entry in experiment [8], in [9], in [10], in [11], in [12] and in experiment [13] was “inactive” throughout. Besides, the Potency entry in experiment [20], in experiment [14], in [15], in experiment [16] and in experiment [17] was “inactive” in each case. The max response in experiment [19] was 2.71%.
With `CC(C)C(Br)C(=O)NC(N)=O` (stereo not drawn), the Potency result in experiment [1], in experiment [2], in experiment [3], in [4], in experiment [7] and in experiment [18] was “inactive” in each case. Further, the Potency entry in experiment [8], in experiment [9], in experiment [10], in experiment [11], in experiment [12] and in [13] was “inactive” throughout. In addition, the Potency entry in experiment [20], in [14], in experiment [15], in experiment [16] and in experiment [17] was “inactive” throughout. The max response in experiment [19] was 7.13%.
